Screening results: PubChem, National Center for Advancing Translational Sciences (NCATS)
B2AR arrestin – agonists driving beta-arrestin recruitment to human beta2-adrenergic receptor; beta-arrestin recruitment to beta2AR, cell-based reporter; Potency, µM (titrated, usually from 46.1 µM), inactives show at the top dose activation, hits mostly activators; hit rate 0.02% among 330,000;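 also: 0% = DMSO controls and full agonism = EC100 isoproterenol or metaproterenol; nearly all actives have a fitted effect of over 65% in size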
Target sequence (P07550 whole entry, looked up): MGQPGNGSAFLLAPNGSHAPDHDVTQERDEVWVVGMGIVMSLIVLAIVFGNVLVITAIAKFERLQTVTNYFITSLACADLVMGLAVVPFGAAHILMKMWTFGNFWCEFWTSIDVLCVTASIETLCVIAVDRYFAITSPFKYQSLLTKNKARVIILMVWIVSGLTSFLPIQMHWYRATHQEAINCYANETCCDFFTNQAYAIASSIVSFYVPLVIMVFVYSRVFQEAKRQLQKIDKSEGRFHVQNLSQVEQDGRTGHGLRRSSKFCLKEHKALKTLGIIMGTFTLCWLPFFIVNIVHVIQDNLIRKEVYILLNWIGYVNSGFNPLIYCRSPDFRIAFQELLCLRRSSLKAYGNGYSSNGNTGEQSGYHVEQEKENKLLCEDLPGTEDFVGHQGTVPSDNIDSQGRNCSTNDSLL
NPSR antagonist – antagonists of human neuropeptide S receptor cAMP signaling | Potency, µM (top dose mostly 38.3 µM), inactives show at the highest dose activity change, negative = inhibition, actives largely listed as inhibitors | hit rate 1% among 220,000 | CHO-NPSR cells, cAMP TR-FRET, antagonist mode | AID 1461 | Q6W5P4; also: nearly all actives have a fitted effect of over 50% in size
RORgamma inh – ROR gamma (mouse) transcription inhibition | P51450 | Potency, µM (top dose mostly 53.6 µM), for the others: top-dose activity change, negative = inhibition, hits mostly inhibitors | hit rate 5.4% among 310,000 | Drosophila S2 Gal4-RORgamma UAS-luciferase reporter, 20 h; also: nearly all actives have a fitted effect of over 60% in size
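Schneider cells (Drosophila), stable Gal4 DBD–ROR gamma + UAS-luc; 1 hr cmpd preincubation; Cu2+ induction 700 uM final; 20 hr ambient; luminescence.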
Gal4-VP16 FLuc – Gal4-VP16 reporter inhibition counter-screen | Drosophila S2 Gal4-VP16 UAS-luciferase, luminescence, 20 h | Potency, µM (top dose mostly 53.6 µM), for inactives: at the highest dose activity, negative = inhibition, usual class: inhibitors | hit rate 3.5% among 310,000 | AID 2546;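 also: Gal4-VP16 expression switched on by copper sulfate through the metallothionein promoter; nearly all actives have a fitted effect of over 50% in size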
* hit, by the source's call; ? = inconclusive; nt = no result shown; ! = not confirmed by another sample; [ ] = another dose, or the depositor's remark. Shown are actives, neighbours in structure and some others; about 5.7% of the full set was active somewhere. Calls follow the shape of the dose curve; as a rule, active = well fitted curve in the direction sought with a large enough effect; inconclusive = small, poorly fitted or top-dose-only effect, or another doubt; inactive = no such curve, though single readings can be large; an effect the other way counts as inactive or inconclusive. Unless noted, % is scaled to controls: 0 for no effect and ±100 for the full control effect; potency is read from the fitted curve at half-maximal effect.

SMILES	B2AR arrestin	NPSR antagonist	RORgamma inh	Gal4-VP16 FLuc
COc1ccc(C2=NN(C(=O)c3cccs3)C(c3ccccc3O)C2)cc1 (centres undefined)	0.1%	10µM*	?	-14.4%
Cc1cc(O)ccc1N=Cc1c(C(F)(F)F)[nH][nH]c1=O	0.5%	6.9%	11.2µM*	?
CCCc1ccc(Oc2coc3cc(OCC(=O)Nc4ccccc4C)ccc3c2=O)cc1	-0.1%	-1.2%	?	?
O[C@@H]1CCN2Cc3ccccc3N=C12	nt	nt	-2.2%	-6.8%
CC(C)CCCN1C(N(C)C)=NC[C@@H]1Cc1ccccc1	-1.0%	nt	nt	nt
O=C1C(C=Nc2ccccc2O)=C(O)c2ccccc21	-0.1%	-28.4%[46.1 µM]	3.98µM*	7.08µM*
O=C(Nc1nnc(C2=COCCO2)o1)c1ccc([N+](=O)[O-])cc1	0.5%	nt	1.12µM*	0.891µM*
C/C(=N\NC(=O)COc1cccc(C)c1)c1ccc2ccccc2c1O	0.3%	nt	4.47µM*	3.98µM*
CC1CC(C)(C)NC(=S)N1CCCC(=O)NCCc1ccc(Cl)cc1 (centres undefined)	-0.4%	-8.1%	12.6µM*	?
Cc1cc(C)nc(Nc2n[nH]c(-c3ccc(C(C)(C)C)cc3)n2)n1	-0.4%	-22.8%	10µM*	4.6%
O=C1CCCCc2sc(Br)c([N+](=O)[O-])c2N1	-0.4%	?	11.2µM*	?
Cc1noc(C)c1-c1cc(NCc2cccs2)ncn1	nt	nt	-20.4%	13.2%
COc1ccc(-c2ccc3c(n2)CCCN3C[C@H](O)CN2CCCc3nc(C)c(C)cc32)cc1	nt	nt	28.2%[10 µM]	-0.2%[10 µM]
Cc1ccc(NC(=S)NNC(=O)c2nn(C)c(C)c2Cl)cc1	0.1%	-11.2%[46.1 µM]	-40.3%	-2.7%
Cn1c(=O)c(-c2ccc(F)cc2)nc2cnc(Nc3ccccc3)nc21	nt	nt	-36.6%	-14.4%
COc1ccccc1NC(=S)NCc1cccs1	-1.2%	14.0%	?	-27.3%
N#Cc1ccccc1S(=O)(=O)N1CCN(C(=O)[C@@H]2CCCN2C(=O)c2cccs2)CC1	-0.6%	nt	nt	nt
CCCCn1c(N)c(C(=S)NC(=O)CC(C)C)c(=O)n(C)c1=O	-0.7%	-1.4%	1.12µM*	1.12µM*
C=CCc1ccc(OCCOc2ccc(/C=N/n3cnnc3)cc2OCC)c(OC)c1	0.1%	-10.0%[46.1 µM]	15.8µM*	?
C[C@H](NC(=O)c1nc[nH]c1C(=O)N[C@@H](CCCCNC(=O)OC(C)(C)C)C(=O)OC(C)(C)C)c1ccccc1	0.1%	?	5.62µM*	11.2µM*
CCCc1cc(C(=O)NC(C)C2CCCO2)cs1 (centres undefined)	0.2%	nt	-7.5%	21.0%
CC(=O)N[C@@H](CCC(=O)O)C(=O)O	nt	nt	6.5%	-1.4%
CCC(C)(C)NC(=O)COc1ccc(C(=O)c2ccccc2)cc1	0.0%	-10.7%	33.6%	12.6µM*
O=C(N/N=C\c1cc(Br)cs1)c1ccncc1	-0.7%	19.1%	1.58µM*	2.82µM*
CCCCN(C)C(=O)c1ccc(S(=O)(=O)N2CCOCC2)cc1	-0.6%	6.6%[46.1 µM]	-6.7%	5.6%
SMILES	B2AR arrestin	NPSR antagonist	RORgamma inh	Gal4-VP16 FLuc
COC(=O)N1CCC2(CCCN(c3ncccn3)C2)CC1	nt	nt	2.5%	-3.4%
C[C@]12CC[C@@H]3c4ccc(O)cc4CC[C@H]3[C@@H]1CCC2OC(=O)CCC1CCCC1 (some centres undefined)	nt	nt	7.6%[10 µM]	?
O=C(/C=C/Sc1ccccc1)c1ccccc1	-0.5%	?	?	?
Cc1[nH]n(-c2ccccc2)c(=O)c1N=Nc1cccc(C(=O)O)c1	0.4%	nt	?	2.82µM*
CC(=O)Nc1ccc(C(=O)CSc2nnnn2C2CCCC2)cc1	-0.2%	22.2%	23.8%	-4.4%
Cc1cc(C)nc(SC2=CS(=O)(=O)c3ccccc32)n1	0.0%	-19.6%[46.1 µM]	-36.1%	28.6%
NS(=O)(=O)c1ccc(Nc2nc(-c3ccc(O)cc3O)cs2)cc1	-0.1%	-18.0%[46.1 µM]	18.2%	19.6%
Oc1ccc(COCc2ccccc2)c2cccnc12	?	-19.2%[46.1 µM]	0.562µM*	?
O=C(Cn1nc2ccccc2n1)N/N=C/c1cc(Cl)cc([N+](=O)[O-])c1O	-0.8%	-16.0%	1.78µM*	14.1µM*
CCN(CC)c1ccc(/C=N/NC(=O)c2cccc(S(=O)(=O)N3CCOCC3)c2)c(O)c1	0.0%	-14.3%	2.82µM*	11.2µM*
Cc1ccc(NNC(=O)Nc2ccc(Cl)cc2)nn1	-1.3%	-5.9%	25.6%	7.7%
Cc1cc(C)c(C)c(N=Nc2nc3ccccc3n2C)c1C	0.3%	?	2.24µM*	5.62µM*
c1ccc(CCNc2nc(-c3ccccn3)nc3ccccc23)cc1	0.0%	4.2%[7.67 µM]	0.251µM*	4.47µM*
O=C(CNC(=O)C12CC3CC(CC(C3)C1)C2)N/N=C\c1ccco1	-0.4%	nt	-8.1%	0.4%
Cc1ccc(-n2nnnc2-c2cnn(-c3ccc(F)cc3)c2C(F)(F)F)cc1	-0.2%	-18.4%[46.1 µM]	?	22.4µM*
COCc1nnc(NC(=O)c2ccc(S(=O)(=O)N3CCCc4ccccc43)cc2)o1	-0.3%	-4.2%	0.631µM*	3.55µM*
COc1ccc(/C=N/Nc2ncnc3c2[nH]c2ccccc23)c(OC)c1OC	0.0%	7.7%	4.2%	-0.4%
COc1ccc(/C=N/NC(N)=S)cc1OC(=O)c1cccc2ccccc12	-0.5%	-25.0%[46.1 µM]	2.51µM*	5.01µM*
Clc1ccc(Sc2cc(Cl)c(-c3ccccc3)nn2)cc1	0.4%	?	?	?
C/C(CC(=O)NCc1ccccc1)=N\NC(=O)c1cnccn1	-0.4%	-19.6%[46.1 µM]	10.1%	-6.5%
N/C(=N\c1nc2ccccc2o1)NC(=O)c1ccc(Cl)cc1	-0.6%	7.0%	10µM*	?
O=C(NCc1cc([N+](=O)[O-])ccc1O)c1cccc(NS(=O)(=O)c2ccccc2)c1	0.0%	nt	11.2µM*	12.6µM*
S=C(NCCSCc1ccc(Cl)cc1Cl)Nc1ccccc1	-0.4%	-16.9%[46.1 µM]	3.16µM*	3.98µM*
COc1cnc(-c2ccccc2)nc1OC	-0.3%	14.6%	?	0.3%
Cn1c(C(C#N)C(=O)c2sc3ccccc3c2Cl)nc2ccccc21 (centres undefined)	-0.5%	-19.5%[46.1 µM]	1.78µM*	4.47µM*
SMILES	B2AR arrestin	NPSR antagonist	RORgamma inh	Gal4-VP16 FLuc
CCC(=O)NNC(=S)NC(=O)c1ccc(C)cc1	0.2%	6.3%	3.16µM*	17.8µM*
c1ccc2sc(Sc3ncnc4sccc34)nc2c1	-1.9%	-0.5%	10µM*	?
CCOC(=O)c1sc(NC(=O)C(C)Sc2nnc(N)s2)nc1C (centres undefined)	-0.4%	-8.3%	-5.7%	-12.8%
COc1ccc(Nc2nc3ccccc3n2C)cc1	0.0%	nt	-22.2%	6.9%
Cc1ccc(/C=N/NC(=O)c2c(-c3ccccc3)noc2C)o1	-1.2%	12.8%	12.6µM*	?
O=C(NNC(=O)c1ccccc1C(=O)O)c1ccc(-c2ccccc2)cc1	-0.4%	4.7%	14.1µM*	1.4%
CCCc1ccc(-c2cc(C(=O)NCCc3ccc(S(N)(=O)=O)cc3)c3ccccc3n2)cc1	3.6%	-25.3%[46.1 µM]	36.3%	-11.3%
C/C(=N\NC(=O)C1CC1(c1ccccc1)c1ccccc1)c1cccc([N+](=O)[O-])c1 (centres undefined)	0.7%	-36.8%	8.8%	-2.1%
COc1cccc(CN2CCN(Cc3ccco3)CC2)c1	-0.1%	nt	-2.8%	1.4%
COC(=O)c1ccc(CN2CCCC(CO)(Cc3ccc(F)cc3F)C2)cc1 (centres undefined)	-1.8%	nt	22.1%	0.7%
Cn1c(CSc2nc3ccccc3s2)nc2ccccc21	-0.1%	-9.4%[46.1 µM]	11.2µM*	?
COc1ccc(C(=O)Nn2c(SCC(=O)c3ccccc3)nc3ccccc3c2=O)cc1	0.1%	?	11.2µM*	?
C[C@@H]1/C=C\CC(=O)OC[C@H](C)C(=O)N[C@@H](Cc2ccccc2)C(=O)OC1	nt	nt	7.4%[10 µM]	-9.6%[10 µM]
C/C(=N\NC(=S)NCCc1ccccc1)c1ccc(Cl)cc1	-0.3%	-36.9%	3.55µM*	3.16µM*
